Source: PubChem BioAssay (NCI)
Compounds without any hit were thinned out: in the full panel of roughly 83,000, 20% have a hit.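 Negative percent growth values reflect cell death: -40 means 40% of the cells present at the start died, and -100 means all died.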 Values without a mark were called inactive. The source made the active and inactive calls. How the source made its calls: active means growth percent below 10; inactive means the rest.

What was measured:
Test in all cases: NCI-60 one-dose screen, 48 h (100 = growth as untreated, 0 = no growth, -100 = all killed)
Settings in all cases: 10 µM unless noted
[1] = test system: NCI-H23 lung
[2] = test system: NCI-H226 lung
[3] = test system: NCI-H322M lung
[4] = test system: HOP-62 NSCLC
[5] = test system: NCI-H460 lung
[6] = test system: HOP-92 NSCLC
[7] = test system: NCI-H522 lung
[8] = test system: A549/ATCC NSCLC
[9] = test system: 786-0 renal
[10] = test system: DU-145 prostate
[11] = test system: K-562 leukemia
[12] = test system: MALME-3M melanoma
[13] = test system: MDA-MB-231 breast
[14] = test system: RXF 393 renal
[15] = test system: SF-268 CNS
[16] = test system: SF-295 CNS
[17] = test system: SF-539 CNS
[18] = test system: UACC-257 melanoma
[19] = test system: M14 melanoma

Q: With `COc1cc2c(cc1OC)-c1ccc3cc4c(cc3c1N(CCCn1ccnc1)C2)OCO4` as the compound, how does the growth [1] read?
A: 16.6%

Q: What about the growth [2] of the same compound?
A: 51.9%

Q: What about the growth [3] of the same compound?
A: 76.9%

Q: And the growth [4]?
A: 24.9%

Q: And the growth [5]?
A: 6.34% (active)

Q: What about the growth [6] of the same compound?
A: 26.8%

Q: What about the growth [7] of the same compound?
A: -19.1% (active)

Q: And the growth [8]?
A: 56.2%

Q: And the growth [9]?
A: 35.1%

Q: And the growth [10]?
A: 39.6%

Q: And the growth [11]?
A: 20.4%

Q: And the growth [12]?
A: 47.8%

Q: What about the growth [13] of the same compound?
A: 56.7%

Q: And the growth [14]?
A: 57.8%

Q: What about the growth [15] of the same compound?
A: 34.4%

Q: What about the growth [16] of the same compound?
A: 27.7%

Q: What about the growth [17] of the same compound?
A: 13.3%

Q: What about the growth [18] of the same compound?
A: 52.8%

Q: And the growth [19]?
A: 27.1%

Q: For `Clc1ccc2c(NCCCN3CCN(c4nc(N5CCOCC5)nc5ccccc45)CC3)ccnc2c1`, which growth [1] is on record?
A: 73.8%

Q: And the growth [2]?
A: 75.7%

Q: And the growth [3]?
A: 30%

Q: What about the growth [4] of the same compound?
A: 42.6%

Q: What about the growth [5] of the same compound?
A: 4.92% (active)

Q: And the growth [6]?
A: 12.2%

Q: What about the growth [7] of the same compound?
A: 13%

Q: And the growth [8]?
A: 24%

Q: What about the growth [9] of the same compound?
A: -36% (active)

Q: What about the growth [10] of the same compound?
A: 27.1%

Q: What about the growth [11] of the same compound?
A: -46.2% (active)

Q: And the growth [12]?
A: -82% (active)

Q: And the growth [13]?
A: -34.5% (active)

Q: And the growth [14]?
A: -76.6% (active)

Q: What about the growth [15] of the same compound?
A: 46.7%

Q: What about the growth [16] of the same compound?
A: -46.7% (active)

Q: And the growth [17]?
A: -82.7% (active)

Q: And the growth [18]?
A: -68.3% (active)

Q: And the growth [19]?
A: -80.3% (active)

Q: Which results are given for `O=C1NN(C(=O)c2ccc(O)cc2)C(c2ccccc2)=N/C1=C\c1cn(-c2ccccc2)nc1-c1ccccc1`?
A: growth [1]: 98.3%; growth [2]: 103%; growth [3]: 97%; growth [4]: 92%; growth [5]: 100%; growth [6]: 94.9%; growth [7]: 85%; growth [8]: 99.7%; growth [9]: 94%; growth [10]: 92%; growth [11]: 93.7%; growth [12]: 99%; growth [13]: 106%; growth [14]: 107%; growth [15]: 96.8%; growth [16]: 95%; growth [17]: 89.1%; growth [18]: 93.8%; growth [19]: 96.2%

Q: Which growth [1] does the source give for `C#CC[C@H](N)C(=O)O` here?
A: 103% [20 µM]

Q: And the growth [2]?
A: 106% [20 µM]

Q: What about the growth [3] of the same compound?
A: 97.8% [20 µM]

Q: What about the growth [4] of the same compound?
A: 94.4% [20 µM]

Q: What about the growth [5] of the same compound?
A: 104% [20 µM]

Q: What about the growth [6] of the same compound?
A: 87.3% [20 µM]

Q: What about the growth [7] of the same compound?
A: 89.2% [20 µM]

Q: And the growth [8]?
A: 99% [20 µM]

Q: What about the growth [9] of the same compound?
A: 98.1% [20 µM]

Q: And the growth [10]?
A: 104% [20 µM]

Q: And the growth [11]?
A: 96.8% [20 µM]

Q: What about the growth [12] of the same compound?
A: 97% [20 µM]

Q: And the growth [13]?
A: 99.1% [20 µM]

Q: And the growth [14]?
A: 114% [20 µM]

Q: And the growth [15]?
A: 99.8% [20 µM]

Q: What about the growth [16] of the same compound?
A: 102% [20 µM]

Q: And the growth [17]?
A: 96% [20 µM]

Q: And the growth [18]?
A: 101% [20 µM]

Q: And the growth [19]?
A: 100% [20 µM]

Q: `NC(N)=N/N=C/CO` was tested. Which growth [1] did it give?
A: 103%

Q: And the growth [2]?
A: 99%

Q: What about the growth [3] of the same compound?
A: 99.7%

Q: What about the growth [4] of the same compound?
A: 105%

Q: And the growth [5]?
A: 104%

Q: What about the growth [6] of the same compound?
A: 108%

Q: What about the growth [7] of the same compound?
A: 106%

Q: And the growth [8]?
A: 97.9%

Q: What about the growth [9] of the same compound?
A: 99.9%

Q: And the growth [10]?
A: 101%

Q: What about the growth [11] of the same compound?
A: 99.2%

Q: What about the growth [12] of the same compound?
A: 111%

Q: What about the growth [13] of the same compound?
A: 111%

Q: And the growth [14]?
A: 109%

Q: And the growth [15]?
A: 105%

Q: And the growth [16]?
A: 103%

Q: What about the growth [17] of the same compound?
A: 97.5%

Q: What about the growth [18] of the same compound?
A: 95.9%

Q: What about the growth [19] of the same compound?
A: 99%

Q: Which growth [1] does the source give for `CCCN1CCN(c2ccc3nc(-c4ccc5nc(-c6cc(OC)c(OC)c(OC)c6)[nH]c5c4)[nH]c3c2)CC1` here?
A: 80.1%

Q: What about the growth [2] of the same compound?
A: 81.7%

Q: And the growth [3]?
A: 94%

Q: And the growth [4]?
A: 84.3%

Q: And the growth [5]?
A: 93.2%

Q: What about the growth [6] of the same compound?
A: 70.5%

Q: What about the growth [7] of the same compound?
A: 41.1%

Q: What about the growth [8] of the same compound?
A: 106%

Q: And the growth [9]?
A: 77.3%

Q: And the growth [10]?
A: 109%

Q: And the growth [11]?
A: 59.5%

Q: And the growth [12]?
A: 7.58% (active)

Q: What about the growth [13] of the same compound?
A: 98.4%

Q: What about the growth [14] of the same compound?
A: 15.6%

Q: What about the growth [15] of the same compound?
A: 75.6%

Q: And the growth [16]?
A: 65.9%

Q: What about the growth [17] of the same compound?
A: 59.6%

Q: And the growth [18]?
A: 71.7%

Q: What about the growth [19] of the same compound?
A: 63.9%
